Measured values published in article PMC4336329 (PLoS ONE, 2015).
Out of some 310,000 compounds screened, about 14,000 (4.5%) showed an effect of 50% or more. Effects have a minus sign here. This excerpt belongs to a sample that is enriched for strong results.

These molecules were tested against human ether-à-go-go-related gene (hERG) potassium channel (human, UniProt Q12809) (assay: primary screen, population patch clamp on CHO cells stably expressing hERG; higher = less effect of the substance).
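Also: peak tail current of the secondary pulse compared with the same well before compound.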

Sequence of human ether-à-go-go-related gene (hERG) potassium channel (Q12809 whole entry, looked up): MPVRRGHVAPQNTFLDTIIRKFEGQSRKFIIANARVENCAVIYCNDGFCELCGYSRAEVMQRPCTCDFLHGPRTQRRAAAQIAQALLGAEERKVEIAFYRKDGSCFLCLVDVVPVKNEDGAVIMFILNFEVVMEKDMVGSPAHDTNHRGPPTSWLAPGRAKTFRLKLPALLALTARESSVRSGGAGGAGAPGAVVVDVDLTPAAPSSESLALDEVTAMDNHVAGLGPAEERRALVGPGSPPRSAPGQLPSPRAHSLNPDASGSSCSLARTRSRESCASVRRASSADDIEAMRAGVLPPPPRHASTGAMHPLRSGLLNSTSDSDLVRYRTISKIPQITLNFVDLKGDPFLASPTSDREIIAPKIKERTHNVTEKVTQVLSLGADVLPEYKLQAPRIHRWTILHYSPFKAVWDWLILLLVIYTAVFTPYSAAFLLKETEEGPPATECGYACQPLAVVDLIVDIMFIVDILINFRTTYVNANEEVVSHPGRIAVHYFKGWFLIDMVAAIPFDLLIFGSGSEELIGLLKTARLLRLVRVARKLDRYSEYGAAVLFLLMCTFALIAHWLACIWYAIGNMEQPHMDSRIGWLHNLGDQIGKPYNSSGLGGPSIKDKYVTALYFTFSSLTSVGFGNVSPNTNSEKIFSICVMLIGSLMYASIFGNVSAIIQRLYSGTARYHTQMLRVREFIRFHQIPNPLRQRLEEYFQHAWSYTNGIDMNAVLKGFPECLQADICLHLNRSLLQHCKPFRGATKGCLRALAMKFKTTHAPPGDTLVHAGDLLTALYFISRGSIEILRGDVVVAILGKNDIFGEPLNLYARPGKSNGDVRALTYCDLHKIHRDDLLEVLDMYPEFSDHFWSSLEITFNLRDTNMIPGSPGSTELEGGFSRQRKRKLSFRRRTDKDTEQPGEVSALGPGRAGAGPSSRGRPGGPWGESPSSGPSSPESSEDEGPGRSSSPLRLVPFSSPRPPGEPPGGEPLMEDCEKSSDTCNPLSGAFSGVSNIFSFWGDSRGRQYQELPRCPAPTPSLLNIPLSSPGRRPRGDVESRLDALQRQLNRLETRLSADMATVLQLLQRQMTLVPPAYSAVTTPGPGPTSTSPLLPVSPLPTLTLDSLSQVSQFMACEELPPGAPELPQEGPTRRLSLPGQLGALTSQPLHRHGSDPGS

Compound	hERG current change (%, negative = inhibition) at 10uM [%]
Cn1cc(CN2CCCC(CO)C2)c(-c2ccc(Oc3ccccc3)cc2)n1 (stereo not shown)	-26.2
CN(C)c1nc2n(c(=O)n1)CCO2	20.3
CCc1ccc2[nH]c(C(=O)Nc3ccc4c(c3)OCO4)cc2c1	18.8
O=S(=O)(NCC(c1ccccc1)N1CCNCC1)c1ccc(Cl)cc1 (stereo not shown)	-28.6
Cc1ccc(Nc2cc(C)nc(N3CCOCC3)n2)cc1	6.18
Cc1c(C(=O)Nc2ccccc2)c2cc(O)ccc2n1Cc1ccccc1	4.2
CCOC(=O)c1c(N/N=C/c2ccncc2)n[nH]c1C	-10.9
COc1ccc(S(=O)(=O)NCC(c2cccnc2)N2CCN(c3ccccc3)CC2)cc1C (stereo not shown)	-79.2
Cc1ccccc1NC(=O)COc1coc(CN2CCN(Cc3ccccc3)CC2)cc1=O	-53.3
O=C(Nc1ccc(N2CCCCC2)cc1)c1cccnc1	4.6
CCOC(=O)N1CCC(N2Cc3cccc(C(=O)NCc4ccc(OC)cc4)c3C2=O)CC1	-40
CNCc1c(OCc2ccccc2F)ccc2ccccc12.Cl	-63.5
Cc1cc(Nc2ccccc2)nc2cc(O)ccc12	-11.5
CCc1ccc(-c2nc(CS(=O)CC(=O)NC3CCCCCC3)c(C)o2)cc1 (stereo not shown)	-7.44
Cc1cccc(CN2C(=O)[C@@H]3Cc4c([nH]c5ccccc45)C(C)(C)N3C2=O)c1	-0.614
Cc1cc(N2CCN(C/C=C/c3ccccc3)CC2)n2ncnc2n1	-71.5
Fc1cccc(C2CCCCN2Cc2nc(C3CC3)no2)c1 (stereo not shown)	13.3
N#CCCN1CCN(C(=S)c2ccc(-c3ccc(Cl)c(Cl)c3)o2)CC1	-14.1
CCc1ccc(CN2CCC(n3nccc3NC(=O)c3cccc(F)c3)CC2)cc1	-75.3
CC(=O)c1ccc(N2CCN(C(=O)c3ccco3)C(C)C2)c(F)c1 (stereo not shown)	-49.9
Cc1ccc(CN2CCC(n3nccc3NC(=O)c3ccccc3C)CC2)o1	-25.9
CCc1cc(=O)[nH]c(SCCC(F)=C(F)F)n1	27.7

Compound	hERG current change (%, negative = inhibition) at 10uM [%]
COc1ccc(-c2nc3c(n2O)CCc2c-3no[n+]2[O-])cc1	10.6
COC(=O)C(Sc1nc(C)cc(C)c1C#N)c1ccccc1 (stereo not shown)	-10.6
COC(=O)c1cnc(Oc2ccc(NC(=O)NC(=O)c3c(OC)cccc3OC)cc2)cc1C(F)(F)F	-14.1
Cc1csc2ncnc(N3CCN(C(=O)Nc4ccc(OC(F)(F)F)cc4)CC3)c12	-68
CCOC(=O)c1ccc(NC(=S)N2CCCC(C)C2)cc1 (stereo not shown)	-28.4
CC(=O)Nc1cc(C(=O)NCc2ccco2)ccc1Sc1ccc(C)cc1	-17.8
O=P(O)(CCc1ccccc1)CN1CCCCC1	10.9
O=C1NC(c2ccc(-c3ccccc3[N+](=O)[O-])o2)C(C(=O)c2ccc(Cl)cc2)C(O)(C(F)(F)F)N1 (stereo not shown)	2.13
Cc1ccc(C(CNS(=O)(=O)c2ccc(F)cc2)N2CCN(C)CC2)cc1 (stereo not shown)	-58.3
COc1cc2c(cc1OC)CN(C(=O)c1sc(-c3cnccn3)nc1C)CC2	0.572
CCCNC(=O)C(Cc1cccc(OC)c1)NC(=O)c1ccc(C#N)cc1 (stereo not shown)	-7.8
COc1ccc(C(=O)COC(=O)Cn2cnc3c2c(=O)n(C)c(=O)n3C)c(OC)c1	3.76
COc1cc(OC)cc(C(=O)NC2CCCN(Cc3ccc(Cl)cc3)C2)c1 (stereo not shown)	-37.1
CN(C)CCNC(=O)NC(=O)c1ccc(Cl)cc1	-14.7
c1cc(OCCCN2CCCCC2)ccc1CN1CCCCC1	14.1
CN(C)/C=C/C(=O)c1ccc(C(F)(F)F)cc1F	15.3
O=[N+]([O-])c1ccc(NC(=S)N2CCN(c3ccc(F)cc3)CC2)cc1	3.73
Cc1ccccc1-c1nnc(CN2CCC(C)CC2)o1.Cl	-6.6
N#Cc1ccccc1N1CCN(C(=O)c2ccc(NC(=O)c3ccc(Br)o3)cc2)CC1	-18.9
Cn1c(Cc2ccccc2)nnc1SCc1nc2ccccc2c(=O)[nH]1	-1.69
OC(CNCc1ccc2c(c1)OCO2)COc1ccc(F)cc1 (stereo not shown)	-55.7
